# Results from the OligoGym collection.
# Biological target: VKORC1
# Test: pooled miR-30 sensor sort-seq; sequence = guide strand
# Conditions: shRNA
# Also: reference of the scale not given here.
row,Sequence,sensor-assay potency score (higher = more potent)
1,TTGATTGAGGATGCTGTCCTGT,0.167
2,TAGAGCACGAAGAACAGGATCC,-0.705
3,TTGATAGCATAGGTGGTGATAC,-0.976
4,ATAGCATAGGTGGTGATACAAA,-1.7
5,AGCACGAAGAACAGGATCCAGG,-2.45
6,AACAATGCAGAAATCATAGAGC,-0.667
7,ATAGGTGGTGATACAAACAATG,-1.33
8,TCATAGAGCACGAAGAACAGGA,0.298
9,TCACGTTGATAGCATAGGTGGT,-0.749
10,TAGGTGGTGATACAAACAATGC,-1.84
11,TAGAGCGAGAGCACTAAGCCCG,-0.598
12,TTGGACCTTCCGGAAACTGAGC,-1.21

# Biological target: VN1R2
# Test: as above
# Conditions: shRNA
row,Sequence,sensor-assay potency score (higher = more potent)
1,TTATTGGATACAAAGCAGGAGA,-0.969
2,TTAGATAGGATAACCAAGGAGT,-0.311
3,TTGGGGTAGAGATTGTTCCTAC,-0.232
4,TTTGGTGGGTTTCTCTCCGTGT,-0.0937
5,TAAACGTAGGTGATGAAGGAAA,-0.975
6,TAACATAATGCAAAGGTGCTCA,-0.437
7,TTTTACTTTCATCTCTGCCCAC,-0.563
